# Screening data as filed in PubChem.
# PKA-R2B act: activators of human PKA-R2B complex | P22694+P31323 | PKA-R2B holoenzyme dissociation, Cy5-IP20 fluorescence polarization; R2B truncated from residue 108, S112A mutant; 0% DMSO only, 100% 113 µM cGMP | activation, % at 11.4 µM | hit rate 0.079% among 340,000 | AID 504700;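 active means activation above a cutoff set at the mean over all compounds plus 3 SD, cut at about 18% in these data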;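 further: higher means more holoenzyme dissociation and a rise in polarization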
# PKA-R1A activ: activators of PKA-R1A complex; activation, % at 11.4 µM; PKA-R1A dissociation, Cy5-IP20 fluorescence polarization; scaled: DMSO 0%, 113 µM cGMP 100%; hit rate 0.083% among 340,000; P00514+P68181;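 active means percent activation above the mean of all tested compounds plus 3 SD, cut at about 19% in these data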;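 further: higher means more PKAc released from R1A so a rise in polarization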
# PG9 binder: PG9 antibody binding by small molecule. TR-FRET gp120-PG9 antibody binding. inhibition, % at 6.7 µM. hit rate 0.43% among 360,000. AID 624416; in the data active means inhibition above about 8.5%
# NR1D1 modulator: Rev-erb alpha (human) modulation. P20393. Rev-erbα–FITC-DNA binding, fluorescence polarization, 90 min. activity, % at 10 µM. hit rate 0.79% among 370,000;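 active means activity above about 14%, limit read from the data; passing the limit was not always enough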
# PG9 bind confirm: PG9 antibody binding, confirmed. hit rate 90% among 1,500. inhibition, % at 6.7 µM. shares compounds with PG9 binder. TR-FRET PG9 antibody binding, biochemical. AID 651571; in the data active means inhibition above about 9%
# PGV04 counter: counter-screen for PG9 binders: binding control antibody PGV04; shares compounds with PG9 binder; TR-FRET PGV04 antibody-gp120 binding, biochemical; inhibition, % at 6.7 µM; hit rate 95% among 1,500; AID 651604; in the data active means inhibition above about 9.5%
# PG9 bind DR: PG9 antibody binding, dose response. TR-FRET PG9 antibody-gp120 binding inhibition. 95 tested, under 10 active. AID 651848. shares compounds with PG9 binder. IC50, µM; in the data active means IC50 below about 10 µM
# PGV04 binding DR: PGV04 binding, dose response counter-screen. hit rate 20% among 95. shares compounds with PG9 binder. IC50, µM. TR-FRET binding to control antibody PGV04
# PG126 DR counter: PG126 binding, dose response counter-screen | hit rate 20% among 95 | IC50, µM | shares compounds with PG9 binder | AID 651939 | TR-FRET binding to antibody PG126, counterscreen
# Rev-erbA confirm: Rev-erb alpha (human) modulation, hit confirmation; hit rate 61% among 3,000; shares compounds with NR1D1 modulator; activation, % at 25 µM; Rev-erb alpha FITC-DNA binding, fluorescence polarization, 90 min;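 active means activation at or above a set limit, or at least 3 SD above the negative control mean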
# RORg DNA counter: affects RORgamma DNA binding in a Rev-erb alpha counter-screen; shares compounds with NR1D1 modulator; purified RORgamma protein-FITC-DNA binding, fluorescence polarization; IC50, µM; hit rate 8% among 910;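 active means Compounds whose fitted half-maximal concentration for disrupting protein-DNA binding is below 10 micromolar; the record names Rev-erb in its text, so the target is in doubt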
# Hits are given with their value; n = inactive; x = not tested or not shown. An excerpt weighted towards active compounds, which were near 1.2% of everything screened. Unless noted, no stated cut-off is given here; in the data, active means IC50 below about 9 µM; inactive means the rest.
SMILES,PKA-R2B act,PKA-R1A activ,PG9 binder,NR1D1 modulator,PG9 bind confirm,PGV04 counter,Rev-erbA confirm,others
COC(=O)c1cc(-c2cccc(C(F)(F)F)c2)c(=O)n2c1CCC2,x,x,x,n,x,x,x,
CCC(C)n1ncn(-c2ccc(N3CCN(c4ccc(OC[C@H]5CO[C@](Cn6cncn6)(c6ccc(Cl)cc6Cl)O5)cc4)CC3)cc2)c1=O (stereo not given in full),x,x,x,n,x,x,x,
Cc1sc2nc(SCC(=O)NCc3ccco3)n(Cc3ccccc3)c(=O)c2c1C,n,n,20,37,14,20,31,
Clc1ccc(-n2ncc3c(N4CCCCCC4)ncnc32)cc1,n,n,n,n,x,x,x,
COc1ccc(NC(=O)CSc2nnc(-c3n[nH]c4c3CCC4)n2N)cc1,x,x,x,n,x,x,x,
CCOC(=O)c1cc(C(=O)OCC)c2cc(Br)ccc2n1,n,n,11,40,12,17,38,RORg DNA counter=n
COc1ccccc1NC(=O)c1sc2ncn(Cc3ccccc3C)c(=O)c2c1C,n,n,52,62,55,74,23,
COc1ccc2oc(C(=O)Nc3nccs3)c(C)c2c1,n,n,12,36,21,46,n,
O=C(NCc1cccs1)C1CCN(S(=O)(=O)c2cccc3ccccc23)CC1,x,x,x,n,x,x,x,
C=CCNC1CCC12CCC(c1ccccc1)CC2 (stereo not given),x,x,x,n,x,x,x,
C[C@H]1[C@H](N(Cc2cccs2)Cc2cccs2)CC[C@@]23CCCN2C(=O)CCC[C@@H]13,x,x,x,n,x,x,x,
COc1ccc(-n2ncc3c(NCc4ccc5c(c4)OCO5)ncnc32)cc1,n,n,16,25,n,n,n,
O=c1ccc2cc(S(=O)(=O)N3CCN(c4ccccc4F)CC3)ccc2[nH]1,n,n,n,n,x,x,x,
Cc1cc(C(N)=O)c2cc(Br)ccc2n1,n,n,n,n,x,x,x,
Cc1cccc(NC(=O)C2CCCN(S(=O)(=O)c3cccc4nsnc34)C2)c1 (stereo not given),n,n,65,155,64,58,79,PG9 bind DR=4.3;PGV04 binding DR=3.9;PG126 DR counter=4.3;RORg DNA counter=n
CC(=O)Nc1ccc(NC(=O)CNC(=O)COc2ccccc2)cc1,n,n,n,n,x,x,x,
N#Cc1c(N)nc(N2CCCC2)c(C#N)c1-c1ccc(Cl)cc1,n,n,25,146,19,28,106,RORg DNA counter=n
Cc1nc2ccc(NC(=O)c3cc(F)cc(F)c3)cc2c(=O)[nH]1,x,x,x,n,x,x,x,
CCc1cc2cc3c(cc2nc1SCC(=O)Nc1cc(C)on1)OCO3,n,n,21,211,46,66,158,RORg DNA counter=n
COC(=O)c1c(NC(=O)c2ccn(C)n2)sc2c1CCC2,n,n,9.0,20,n,13,n,
Cc1ccc(-c2nc(NC(=O)CSc3nnnn3-c3ccccc3)ns2)cc1,n,n,13,18,n,n,n,
Brc1cc(Br)c2ncnc(N3CCCCC3)c2c1,n,n,38,76,54,63,40,RORg DNA counter=2.8
CC(C)(C)c1ccc(-c2nnc3n2N=C(c2ccc4ccccc4c2)CS3)cc1,x,x,x,n,x,x,x,
CCN(CC(=O)Nc1cc(Cl)ccc1C)C(=O)CSCc1c(C)noc1C,n,n,n,n,x,x,x,
COc1ccc(C(=O)NC(=S)Nc2ccc3[nH]c(=O)[nH]c3c2)c(OC)c1,n,n,37,101,53,52,55,PG9 bind DR=n;PGV04 binding DR=6.3;PG126 DR counter=6.8;RORg DNA counter=n
CCN(CC)c1ccc(/C=C(/C#N)c2nc3ccc(C)cc3[nH]2)c(OC(C)C)c1,n,n,n,x,x,x,x,
Cc1ccc(-c2csc3nc(CN(C)Cc4ccccc4)[nH]c(=O)c23)cc1,n,n,n,n,x,x,x,
Cc1ccc2oc(=O)c3cnn(CC(=O)N4CCCc5ccccc54)c3c2c1,n,n,15,51,35,51,44,
